Our source for the outcome and AC50 values is PubChem BioAssay (EPA / NIEHS).

Conditions in all cases: primary human HUVEC with PBMC; actives raise or lower the signal
Read-out in test [1]: Monocyte Chemoattractant Protein-1 (MCP1), CCL2 (gene 6347)
In words: BSK_LPS_MCP1: BioMAP Diversity Plus: LPS Assay for Monocyte Chemoattractant Protein-1 (MCP1) Biomarker Activity (AID 2283081).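 On AC50: secreted MCP-1 protein quantified by ELISA in culture supernatant.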 In short, it runs like this: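 LPS-stimulated HUVEC/PBMC co-culture; chemical, 24 h; MCP-1 by ELISA; bidirectional fit vs DMSO; cytotoxicity via SRB (0.1% stain, 10% TCA fix, 560 nm) in parallel wells.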

Read-out in test [2]: Tissue Factor, F3 (gene 2152)
Kind of test: BSK_LPS_TissueFactor: BioMAP Diversity Plus: LPS Assay for Tissue Factor Biomarker Activity (AID 2283084). In short, it runs like this:
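In this co-culture system of umbilical vein endothelium with PBMC, stimulated with LPS, cell-surface CD142 is detected by ELISA at 24 h. Endpoint values derive from bidirectional fitting, DMSO serving as baseline.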

Read-out in test [3]: Tumor necrosis factor (Homo sapiens) (UniProt P01375)
In words: BSK_LPS_TNFa: BioMAP Diversity Plus: LPS Assay for Tumour Necrosis Factor alpha (TNFa) Biomarker Activity (AID 2283085).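 On AC50: TNFa protein level quantified by ELISA in the co-culture.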 The gist of the method: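 TNFa was quantified by ELISA in LPS-activated co-cultures of human endothelial cells and PBMC, 24 h post-dosing. Both increases and decreases versus DMSO were fitted.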

Read-out in test [4]: Vascular cell adhesion molecule 1 (VCAM1), VCAM1 (gene 7412)
In words: BSK_LPS_VCAM1: BioMAP Diversity Plus: LPS Assay for Vascular cell adhesion molecule 1 (VCAM1) Biomarker Activity (AID 2283086). The gist of the method:
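VCAM-1 quantified by ELISA in an LPS-activated co-culture of human endothelial cells and peripheral blood mononuclear cells, read 24 h post-treatment. Fitted in both directions versus DMSO; parallel SRB staining flags overt cytotoxicity.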

Read-out in the next test: CD38, CD38 (gene 952)
Kind of test: BSK_SAg_CD38: BioMAP Diversity Plus: SAg Assay for CD38 Biomarker Activity (AID 2283087). The gist of the method:
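CD38 quantified by ELISA (fluorescence) in a superantigen-activated endothelial cell–PBMC co-culture at 24 h post-dose. Activity fitted in both directions relative to DMSO; parallel SRB and Alamar Blue cytotoxicity read-outs.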

Read-out in the next test: CD40, CD40 (gene 958)
Kind of test: BSK_SAg_CD40: BioMAP Diversity Plus: SAg Assay for CD40 Biomarker Activity (AID 2283088). The gist of the method:
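Fluorescence ELISA read-out of CD40 from umbilical vein endothelium plus peripheral blood mononuclear cells, sampled 24 h after dosing. Values come from bidirectional curve fitting with DMSO as baseline.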

Read-out in the next test: CD69, CD69 (gene 969)
In words: BSK_SAg_CD69: BioMAP Diversity Plus: SAg Assay for CD69 Biomarker Activity (AID 2283089).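 On AC50: cell surface CD69 protein quantified by ELISA with fluorescence detection.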 The gist of the method:
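HUVEC co-cultured with PBMC were dosed with chemical, and CD69 was measured by ELISA with fluorescence read-out 24 h later. Bidirectional curve fitting used DMSO as negative control and activity baseline.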

Read-out in test [5]: Monocyte Chemoattractant Protein-1 (MCP1), CCL2 (gene 6347)
Kind of test: BSK_SAg_MCP1: BioMAP Diversity Plus: SAg Assay for Monocyte Chemoattractant Protein-1 (MCP1) Biomarker Activity (AID 2283090). The gist of the method: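 Values derive from bidirectional fitting of ELISA-measured MCP1 against DMSO controls. Readings were taken 24 h after dosing human vascular endothelial cells co-cultured with peripheral blood mononuclear cells under superantigen stimulation.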

The source made the active and inactive calls. How the source made its calls: active means hit-call score of the fitted dose curve at least 0.9, where 1 is the maximum; inactive means score below 0.9.

Tumor necrosis factor (Homo sapiens), sequence (P01375 whole entry, looked up): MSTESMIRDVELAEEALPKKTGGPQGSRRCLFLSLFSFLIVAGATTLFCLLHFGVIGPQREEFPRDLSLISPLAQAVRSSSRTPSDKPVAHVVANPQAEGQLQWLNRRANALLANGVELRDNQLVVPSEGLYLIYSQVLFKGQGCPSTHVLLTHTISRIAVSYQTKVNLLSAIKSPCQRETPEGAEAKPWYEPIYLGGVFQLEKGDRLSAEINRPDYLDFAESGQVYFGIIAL

In the case of `CC(=O)/C=C/C1=C(C)CCCC1(C)C`, the outcome in test [1] was “inactive”; in test [2], “inactive”; in test [3] it was “inactive”; in test [4], “inactive”; with CD38, CD38 (gene 952), “inactive”; with CD40, CD40 (gene 958), “inactive”. For the same compound, the outcome with CD69, CD69 (gene 969) was inactive.
On to `O=C1OC2(c3cc(Br)c(O)c(Br)c3Oc3c2cc(Br)c(O)c3Br)c2c(Cl)c(Cl)c(Cl)c(Cl)c21`, for which the AC50 in test [1] was 4.59 µM (active); in test [2], 8.77 µM (active); in test [4], 5.55 µM (active); with CD38, CD38 (gene 952), 5.04 µM (active); with CD40, CD40 (gene 958) it was 6.57 µM (active); in the test with CD69, CD69 (gene 969), 6.39 µM (active). Further, in test [3], the outcome was inactive.
As for `CCCCC/C=C/C=C/C=O`, the AC50 is 33.5 µM (active) in test [1]; 31.9 µM (active) in test [2]; 30.8 µM (active) in test [3]; 30 µM (active) in test [4]; 31.7 µM (active) with CD38, CD38 (gene 952); 20 µM (active) in the test with CD40, CD40 (gene 958). Also, the concentration at half-maximal activity (AC50) is 30 µM (active) with CD69, CD69 (gene 969) and 31.2 µM (active) in test [5].
Turning to `COc1cc(C=O)ccc1OC(=O)C(C)C`, the outcome in test [1] was “inactive”; in test [2], “inactive”; in test [3] it was “inactive”; in test [4], “inactive”; with CD38, CD38 (gene 952), “inactive”; in the test with CD40, CD40 (gene 958), “inactive”. In addition, the outcome with CD69, CD69 (gene 969) was inactive.
Take `CC(=O)Nc1ccccc1O`: the outcome is “inactive” in test [1]; “inactive” in test [2]; “inactive” in test [3]; “inactive” in test [4]; “inactive” in the test with CD38, CD38 (gene 952); “inactive” in the test with CD40, CD40 (gene 958). The outcome was “inactive” with CD69, CD69 (gene 969) and “inactive” in test [5].
In the case of `CCn1c2ccccc2c2cc(N)ccc21`, the AC50 in test [1] was 1.24 µM (active); with CD38, CD38 (gene 952) it was 4.91 µM (active); with CD40, CD40 (gene 958), 6.33 µM (active); with CD69, CD69 (gene 969), 4.02 µM (active); in test [5] it was 1.85 µM (active). In addition, the outcome in test [2], in test [3] and in test [4] was inactive.
For `c1ccc2sc(SN(C3CCCCC3)C3CCCCC3)nc2c1`, the result in test [1], in test [2] and in test [4] was inactive. Also, the AC50 in test [3] was 5.77 µM (active); with CD38, CD38 (gene 952), 7.65 µM (active); in the test with CD40, CD40 (gene 958), 7.96 µM (active); with CD69, CD69 (gene 969), 5.79 µM (active).
With `O=[N+]([O-])c1cc(C(F)(F)F)ccc1Cl`, the outcome is “inactive” in test [1]; “inactive” in test [2]; “inactive” in test [3]; “inactive” in test [4]; “inactive” in the test with CD38, CD38 (gene 952); “inactive” with CD40, CD40 (gene 958). Also, the outcome in the test with CD69, CD69 (gene 969) was inactive.
As to `CC(=O)O[C@]1(C(C)=O)CC[C@H]2[C@@H]3C[C@H](C)C4=CC(=O)CC[C@]4(C)[C@H]3CC[C@@]21C`, the outcome in test [1] was “inactive”; in test [2], “inactive”; in test [3] it was “inactive”; in test [4] it was “inactive”; with CD38, CD38 (gene 952), “inactive”; with CD40, CD40 (gene 958), “inactive”. The result with CD69, CD69 (gene 969) was inactive.
Consider `Cc1ccc2n[nH]nc2c1`, for which the outcome is “inactive” in test [1]; “inactive” in test [2]; “inactive” in test [3]; “inactive” in test [4]; “inactive” with CD38, CD38 (gene 952); “inactive” with CD40, CD40 (gene 958). The outcome with CD69, CD69 (gene 969) was inactive.
For the compound `O=C=NC1CCC(CC2CCC(N=C=O)CC2)CC1` (stereo not given), the outcome is “inactive” in test [1]; “inactive” in test [4]; “inactive” in the test with CD38, CD38 (gene 952); “inactive” with CD40, CD40 (gene 958); “inactive” with CD69, CD69 (gene 969). In addition, the values for the AC50 in test [2] and in test [3] were 3.97 µM (active) and 2.2 µM (active), respectively.
For the compound `NCCNCCN`, the outcome in test [1] is “inactive”; in test [2], “inactive”; in test [3], “inactive”; in test [4], “inactive”; with CD38, CD38 (gene 952), “inactive”; with CD40, CD40 (gene 958) it was “inactive”. Moreover, the result with CD69, CD69 (gene 969) was inactive.
As to `O=P(c1ccccc1)(c1ccccc1)c1ccccc1`, the outcome in test [1] is “inactive”; in test [2], “inactive”; in test [3], “inactive”; in test [4] it was “inactive”; with CD38, CD38 (gene 952), “inactive”; in the test with CD40, CD40 (gene 958) it was “inactive”. Further, the outcome in the test with CD69, CD69 (gene 969) is “inactive”; in test [5], “inactive”.
